Screening results as filed in PubChem.
VLA-4 inh: inhibition in a human VLA-4 binding assay; actives 0.2% (n = 330,000); P13612; inhibition, % (about 7 µM as worked out from the volumes in the protocol); VLA-4 expressing cells, ligand binding flow cytometry; AID 2557; in the data active means inhibition above about 50%
DSG3 Ab inh: human desmoglein-3 autoantibody binding inhibition; DSG3-coupled beads, scFv-anti-DSG3-GFP binding, flow cytometry; stronger effect = lower value; binding (percent of control), % at 10 µM; actives 0.48% (n = 310,000);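 active means binding more than 3 SD below its plate's average and above zero; inconclusive means below that plate limit but binding exactly zero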;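 further: hits lower antibody fragment binding to DSG3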
GASC-1 inh: blocks human GASC-1 demethylase activity; GST-JMJD2C(1-420) H3K9me3 demethylation, DELFIA europium; inhibition, % at 2.35 µM; actives 0.069% (n = 330,000);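 active means more than half of a compound's replicate wells show inhibition beyond 50%, single wells judged on their own value; inconclusive means some, but no more than half, of replicates pass 50% inhibition; inactive means no replicate passes 50% inhibition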;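 further: signal counts dimethyl H3K9 product captured on neutravidin plate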
GRK2 inh: inhibitors of human GRK2 displacing RNA aptamer; P25098; bead flow cytometry, FAM-aptamer displacement from GRK2; inhibition of aptamer binding, % at 10 µM; actives 0.59% (n = 330,000);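 active means inhibition of aptamer binding above 40%, roughly 3 SD of noise, on plates passing a quality check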;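 further: median bead fluorescence of bound FAM aptamer so fluorescent compounds give negative values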
Target sequence (P25098 whole entry, looked up): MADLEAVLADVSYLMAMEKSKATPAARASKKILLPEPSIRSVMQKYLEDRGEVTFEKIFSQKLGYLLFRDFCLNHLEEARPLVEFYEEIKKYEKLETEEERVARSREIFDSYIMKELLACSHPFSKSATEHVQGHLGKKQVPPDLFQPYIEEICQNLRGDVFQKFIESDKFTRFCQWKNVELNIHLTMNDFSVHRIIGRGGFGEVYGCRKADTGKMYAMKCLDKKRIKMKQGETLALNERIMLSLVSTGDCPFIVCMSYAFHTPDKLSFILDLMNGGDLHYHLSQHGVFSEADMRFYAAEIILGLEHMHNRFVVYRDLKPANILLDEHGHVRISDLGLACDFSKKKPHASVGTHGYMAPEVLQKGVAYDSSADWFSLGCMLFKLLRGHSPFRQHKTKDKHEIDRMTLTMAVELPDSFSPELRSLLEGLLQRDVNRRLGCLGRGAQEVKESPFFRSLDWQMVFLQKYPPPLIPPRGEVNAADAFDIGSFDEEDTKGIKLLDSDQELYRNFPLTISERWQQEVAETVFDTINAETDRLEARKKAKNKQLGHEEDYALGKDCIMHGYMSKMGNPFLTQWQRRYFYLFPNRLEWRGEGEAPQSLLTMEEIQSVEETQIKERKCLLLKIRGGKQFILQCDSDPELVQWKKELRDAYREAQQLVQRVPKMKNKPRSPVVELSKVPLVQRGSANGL
PREPL inhibitor: inhibitors of human prolyl oligopeptidase-like enzyme PREPL; Q4J6C6; inhibition, % at 5.96 µM; recombinant PREPL, fluorescence polarization activity-based probe; actives 0.68% (n = 320,000)
VLA-4 mod pick: confirmation of allosteric modulators of human VLA-4 integrin | actives 2% (n = 1,300) | shares compounds with VLA-4 inh | U937 cells, HUTS-21 LIBS mAb binding, flow cytometry; LDV ligand present at threefold Kd | inhibition, % at 6.7 µM; in the data active means inhibition above about 40%
PREPL confirm: human PREPL inhibition, confirmation; shares compounds with PREPL inhibitor; recombinant PREPL, fluorescence polarization activity probe; inhibition, % at 5.96 µM; actives 67% (n = 2,000); AID 2803
GRK2 inh confirm: confirmation of human GRK2 inhibitors displacing RNA aptamer | actives 4% (n = 2,000) | AID 504451 | bead-bound GRK2, FAM-aptamer displacement, flow cytometry | aptamer displacement, % at 10 µM | shares compounds with GRK2 inh;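 active means aptamer displacement above 40%, near three times the noise of non-fluorescent compounds, on plates passing quality checks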;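 further: negative values mostly reflect intrinsic compound fluorescence rather than true enhancement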
FAM quench CP1: counter-screen for GRK2 aptamer inhibitors: fluorescent aptamer quenchers. shares compounds with GRK2 inh. Carboxyfluorescein RNA aptamer on beads, flow cytometry quenching; stronger effect = lower value. fluorescence response (% of DMSO), % at 10 µM. 2,000 tested, under 10 active;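 active means compounds that quench the bead-bound fluorescent RNA probe, cutting fluorescence to under half of the solvent control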;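 further: counterscreen run without GRK2 so only probe quenching by compound is measured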
GRK2 CP2: confirmation of human GRK2 inhibitors binding RNA aptamer site | shares compounds with GRK2 inh | inhibition of aptamer binding, % at 10 µM | bead-bound GRK2, FAM-aptamer displacement, flow cytometry | 360 tested, under 10 active;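 active means inhibition of aptamer binding above 40%, about triple the noise seen with nonglowing compounds, on plates passing quality control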;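 further: negative values mostly come from compounds that fluoresce themselves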
FAM quench CP2: aptamer fluorescence quenching in GRK2 counter-screen | shares compounds with GRK2 inh | carboxyfluorescein RNA aptamer beads, flow cytometry quenching; stronger effect = lower value | fluorescence response vs DMSO, % at 10 µM | 360 tested, under 10 active | AID 588494;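 active means response vs DMSO under 50%, meaning signal dropped by over half, treated as fluorescence quencher; inconclusive means no clear call, values can overlap the other calls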;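 further: labelled aptamer on streptavidin beads without GRK2 as a quench counter-screen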
Of the large screens only hits and unclear results are named; the others gave an inactive call (follow-up assays come after a bar, where shown); ! = not active in a repeat. This is a sample that favours compounds with a hit; in the whole collection about 1.6% have one here. Unless noted, no stated cut-off is given here; in the data, active means inhibition above about 43%; inactive means the rest.

O=C(/C=C/c1ccc(O)c(O)c1)O[C@@H]1C[C@](O)(C(=O)O)C[C@@H](O)[C@H]1O	VLA-4 inh 55!, GASC-1 inh inconclusive | VLA-4 mod pick inactive | GRK2 inh confirm inactive | FAM quench CP1 inactive
CCOC(=O)c1c(-c2ccccc2)csc1NC(=O)CCN1C(=O)c2ccccc2C1=O	none | VLA-4 mod pick inactive
Cc1[nH]c(C)c(S(=O)(=O)NCCc2ccc(S(N)(=O)=O)cc2)c1C(=O)N1CCCC1	PREPL inhibitor 54 | PREPL confirm inactive
O=C(COc1ccc(/C=N/NC(=O)c2cc3ccccc3o2)cc1Cl)Nc1ccccc1	VLA-4 inh 78, GRK2 inh 54 | VLA-4 mod pick 61 | GRK2 inh confirm inactive | FAM quench CP1 inactive
CCC(CO)Oc1cc(NCc2ccc(Cl)cc2)c2ncn(C(C)C)c2c1 (stereo not drawn)	PREPL inhibitor 48 (no result: GASC-1 inh) | PREPL confirm inactive
CCCC[C@@H]1C=C(C(=O)O)[C@H](c2ccc(Br)cc2)N1S(=O)(=O)c1ccc(C)cc1	none (no result: GASC-1 inh) | VLA-4 mod pick inactive
Cc1coc2c(C)c3oc(=O)c(CCC(=O)NCCCN4CCOCC4)c(C)c3cc12	none (no result: DSG3 Ab inh) | GRK2 inh confirm inactive | FAM quench CP1 inactive
CC(C)(C)c1cc(C(=O)N/N=C/c2ccc(-c3ccccc3[N+](=O)[O-])o2)n[nH]1	PREPL inhibitor 50 | PREPL confirm inactive
Cc1ccc(S(=O)(=O)C2(C(=O)Nc3ccc4c(c3)OCO4)CC2)cc1	VLA-4 inh 51 | VLA-4 mod pick inactive | GRK2 CP2 inactive | FAM quench CP2 inactive
Nc1c(C(=O)NCc2ccco2)c2nc3ccccc3nc2n1CCc1ccc(F)cc1	PREPL inhibitor 53 (no result: DSG3 Ab inh) | PREPL confirm inactive
Nc1ccc(CCNc2ncnc3c2ncn3[C@@H]2O[C@H](CO)[C@@H](O)[C@H]2O)cc1	none | VLA-4 mod pick inactive | GRK2 inh confirm inactive | FAM quench CP1 inactive
COc1cc(C2C(C#N)=C(N)Oc3c2ccc2ccccc32)ccc1OCC(=O)Nc1ccc(C)cc1 (stereo not drawn)	none | GRK2 inh confirm inactive | FAM quench CP1 inactive
COc1cccc(CNC(=O)c2cc(COc3c(F)cccc3F)on2)c1	PREPL inhibitor 50 | PREPL confirm inactive
CC1(c2ccc3ccccc3c2)NC(=O)N(CC(=O)N2CCCC(C(F)(F)F)C2)C1=O (stereo not drawn)	none
CCN(C(=O)CN1c2ccccc2CC1C)c1c(N)n(Cc2ccccc2)c(=O)[nH]c1=O (stereo not drawn)	none | GRK2 inh confirm inactive | FAM quench CP1 inactive
C=CCN1C(=O)/C(=C2/Sc3ccccc3N2CC)SC1=S	none
CCc1nn2c(N3CCOCC3)cc(C)nc2c1-c1ccccc1	none | VLA-4 mod pick inactive | GRK2 inh confirm inactive | FAM quench CP1 inactive
CCCCC[C@@H]1C=C(C(=O)O)[C@H](c2ccc(Cl)c(Cl)c2)N1S(=O)(=O)c1ccc(C)cc1	none
O=C(NC1CCCC1)c1cccc(NC(=O)c2ccco2)c1	VLA-4 inh 50 (no result: DSG3 Ab inh) | VLA-4 mod pick inactive | GRK2 inh confirm inactive | FAM quench CP1 inactive
CCSc1ncc(/C=N/Nc2ccc(Cl)cc2)n1C	PREPL inhibitor 43 | PREPL confirm inactive
O=C1C(NS(=O)(=O)c2ccccc2)=C(N2CCN(c3ccc(F)cc3)CC2)C(=O)c2ccccc21	PREPL inhibitor 59 | PREPL confirm 61
Cc1ccc(NC(=O)CN(C)C(=O)CSc2nccn2C)cc1	none
CNC[C@H](Cc1cccc2ccccc12)NC[C@H](CCSC)NCC1CCC(C(C)(C)C)CC1 (stereo partly drawn)	PREPL inhibitor 44 (no result: DSG3 Ab inh) | PREPL confirm inactive
O=C(CCN1CCOCC1)N1CCc2c([nH]c3ccccc23)C1c1cccc(Cl)c1 (stereo not drawn)	none | GRK2 inh confirm inactive | FAM quench CP1 inactive
